The sample as a whole holds a higher share of hits than the screen did.
RmlC RmlD mix: mixture blocks RmlC and RmlD coupled enzyme activity. RmlC/RmlD coupled enzyme inhibition, 384-well mixture HTS. inhibition, % at 5.5 µM. 110,000 compounds, 0.39% hits; in the data active means inhibition above about 30%, passing the limit was not always enough
HIV RNase H inh-1: inhibitors of HIV-1 reverse transcriptase RNase H. RT-RNase H RNA/DNA duplex cleavage, fluorescence. AID 565. 65,000 compounds, 1.9% hits. inhibition, % at 10 µM. P04585; in the data active means inhibition above about 50%
HIV RNase H inh-2: confirmation of HIV-1 reverse transcriptase RNase H inhibitors | shares compounds with HIV RNase H inh-1 | Recombinant RT RNase H, fluorescent RNA/DNA duplex cleavage | inhibition, % at 10 µM | 1,000 compounds, 39% hits; in the data active means inhibition above about 48%
An asterisk follows results filed as active.

What do the screens show for `O=c1c2cc(N3CCOCC3)ccc2[nH]c(=S)n1Cc1cccc(Cl)c1`?
RmlC RmlD mix: -21

What do the screens show for `COc1cccc(/C=N/n2c(N)c(S(=O)(=O)c3cccs3)c3nc4ccccc4nc32)c1OC`?
RmlC RmlD mix: -28

What do the screens show for `COC(=O)Cc1c(C)c2ccc(OCC(C)=O)c(C)c2oc1=O`?
RmlC RmlD mix: 8; HIV RNase H inh-1: -1

Results for COc1ccc(OC)c(C2C(C(=O)O)c3ccccc3C(=O)N2C)c1 (stereo not drawn) ?
RmlC RmlD mix: 5; HIV RNase H inh-1: 65*; HIV RNase H inh-2: 40

How did CC(C)c1c(C#N)c(N)nc(SCC(=O)c2cc3ccccc3oc2=O)c1C#N do in these assays?
RmlC RmlD mix: -5; HIV RNase H inh-1: 75*; HIV RNase H inh-2: 33

Results for COc1ccc(C(NC(N)=O)c2ccccc2)cc1 (stereo not drawn) ?
RmlC RmlD mix: 10; HIV RNase H inh-1: -2

Results for CCC1(C)Cc2c(sc3c2c(=O)n(C)c2nnc(SCc4ccc5c(c4)OCO5)n32)CO1 (stereo not drawn) ?
RmlC RmlD mix: 6; HIV RNase H inh-1: 58*; HIV RNase H inh-2: 75*

What do the screens show for `CCN(CC)C(=O)Cn1cnc2c1c(=O)n(C)c(=O)n2C`?
RmlC RmlD mix: 8; HIV RNase H inh-1: -6

How did O=C1NC(c2ccccn2)Nc2sc3c(c21)CCC3 (stereo not drawn) do in these assays?
RmlC RmlD mix: 25; HIV RNase H inh-1: -6

Results for O=C(CSc1nnc(Nc2ccccc2F)s1)NCc1ccco1 ?
RmlC RmlD mix: -8; HIV RNase H inh-1: 33

How did CN(C)S(=O)(=O)c1ccc(N2CCCC2)c(C(=O)Nc2ccc(N3CCOCC3)cc2)c1 do in these assays?
RmlC RmlD mix: 7

How did Cc1cccc(-c2nsc(SCC(=O)Nc3cc(C)on3)n2)c1 do in these assays?
RmlC RmlD mix: -7; HIV RNase H inh-1: 70*; HIV RNase H inh-2: 48

How did COc1ccc(CCNC(=O)CN(c2ccc(C)cc2)S(=O)(=O)c2c(C)noc2C)cc1OC do in these assays?
RmlC RmlD mix: -1; HIV RNase H inh-1: -20

What do the screens show for `COc1ccc(-n2nnnc2S(=O)(=O)CC(=O)N2CCCCC2)cc1`?
RmlC RmlD mix: -7; HIV RNase H inh-1: 29

What do the screens show for `CCn1c(Cc2ccccc2)nnc1SCC(=O)Nc1nc(C)c(C)s1`?
RmlC RmlD mix: -13; HIV RNase H inh-1: 64*; HIV RNase H inh-2: 12

Results for COc1cccc(NC(=O)CSc2nnc(Cn3c(=O)sc4ccccc43)n2C)c1 ?
RmlC RmlD mix: 8; HIV RNase H inh-1: -10

How did COc1ccc(C(=O)NC2CCN(S(=O)(=O)Cc3ccccc3)CC2)c(OC)c1 do in these assays?
RmlC RmlD mix: 5; HIV RNase H inh-1: -7

What do the screens show for `CCOc1cc(C2CC(=O)N3CN(C4CCCCC4)CSC3=C2C#N)ccc1O` (stereo not drawn)?
RmlC RmlD mix: -11; HIV RNase H inh-1: 79*; HIV RNase H inh-2: 72*

What do the screens show for `Cc1ccc(C2CC(=O)NC(SCCC(C)C)=C2C#N)cc1` (stereo not drawn)?
RmlC RmlD mix: 3; HIV RNase H inh-1: 65*; HIV RNase H inh-2: 10

How did Cc1cccc(-c2noc(CN(C)S(=O)(=O)c3cc(Cl)ccc3Cl)n2)c1 do in these assays?
RmlC RmlD mix: 0; HIV RNase H inh-1: -37

How did CC(C)CC(NC(=O)c1ccc(Cl)cc1Cl)C(=O)O (stereo not drawn) do in these assays?
RmlC RmlD mix: -13

How did Cc1ccccc1CNS(=O)(=O)c1ccc2c(c1)OCCO2 do in these assays?
RmlC RmlD mix: -15; HIV RNase H inh-1: -23

What do the screens show for `Cc1cc(C(F)F)nn1CC(=O)NCc1ccc(Cl)cc1Cl`?
RmlC RmlD mix: 4

Results for O=C(CN(C1CCCCC1)S(=O)(=O)c1ccc(F)cc1)NCc1ccncc1 ?
RmlC RmlD mix: 7

What do the screens show for `CC1CN(Cc2nc3c(c(=O)n(C)c(=O)n3C)n2CCN2CCOCC2)CC(C)O1` (stereo not drawn)?
RmlC RmlD mix: -10; HIV RNase H inh-1: -13

How did Cc1ccc(-c2nnc3sc(C4COc5ccccc5O4)nn23)cc1 (stereo not drawn) do in these assays?
RmlC RmlD mix: -12; HIV RNase H inh-1: -12

What do the screens show for `COc1cccc(-c2nnc(NC(=O)c3cccc(F)c3)o2)c1`?
RmlC RmlD mix: -6; HIV RNase H inh-1: -1

Results for CC(C)NC(=S)NN(c1ccccc1)c1ccccc1 ?
RmlC RmlD mix: 3

What do the screens show for `Cc1cc(C(=O)N2CCOCC2)n(-c2ccccc2)n1`?
RmlC RmlD mix: 10; HIV RNase H inh-1: -7

How did CCn1c(SCC(=O)Nc2ccc(S(N)(=O)=O)cc2)nnc1-c1ccccc1OC do in these assays?
RmlC RmlD mix: -11

What do the screens show for `O=C(COc1cc(Cl)ccc1Cl)Nc1nnc(CC(=O)N2CCOCC2)s1`?
RmlC RmlD mix: -11; HIV RNase H inh-1: 80*; HIV RNase H inh-2: 11

What do the screens show for `CCn1c(=O)c(C(=O)NCCN2CCCCC2)c(O)c2ccccc21`?
RmlC RmlD mix: -14; HIV RNase H inh-1: -2

How did CCN(Cc1ccccc1)S(=O)(=O)c1ccc(C(=O)Nc2nnc(-c3ccccc3OC)o2)cc1 do in these assays?
HIV RNase H inh-1: 78*; HIV RNase H inh-2: 62*

Results for CCc1ccc2[nH]c(=O)c(CN(Cc3ccc4c(c3)OCO4)C(=O)c3ccco3)cc2c1 ?
RmlC RmlD mix: 17; HIV RNase H inh-1: 58*; HIV RNase H inh-2: 20

Results for COc1ccc(N(CC(=O)N2CCCC(C)C2)S(=O)(=O)c2c(C)nn(C)c2C)cc1 (stereo not drawn) ?
RmlC RmlD mix: -3; HIV RNase H inh-1: -10

What do the screens show for `CCCN(CCC)S(=O)(=O)c1ccc(C(=O)Nc2nnc(-c3cccc(OC)c3)o2)cc1`?
HIV RNase H inh-1: 68*; HIV RNase H inh-2: 89*

How did COC(=O)c1c(NC(=O)c2ccco2)sc(C)c1C do in these assays?
RmlC RmlD mix: -28; HIV RNase H inh-1: 9

Results for COCCn1c(SCC(=O)Nc2ccc(NC(=O)c3ccco3)c(OC)c2)nc2ccccc2c1=O ?
RmlC RmlD mix: -12

How did Cc1cc(=O)[nH]c(SCC(=O)C23CC4CC(CC(C4)C2)C3)c1C#N do in these assays?
RmlC RmlD mix: 15; HIV RNase H inh-1: 61*; HIV RNase H inh-2: 12

How did CC(C)COc1ccccc1C(=O)NC(CO)C(=O)O (stereo not drawn) do in these assays?
RmlC RmlD mix: -8

What do the screens show for `COc1cc(-c2nnc3sc(-c4cccnc4)nn23)cc(OC)c1OC`?
HIV RNase H inh-1: 76*; HIV RNase H inh-2: 93*

How did CCOc1cc(C(=O)CSc2nnc(CNc3ccc(Cl)cc3)o2)ccc1NC(=O)CC do in these assays?
RmlC RmlD mix: -18; HIV RNase H inh-1: 67*; HIV RNase H inh-2: 14

Results for COc1cccc(CSc2nc3sc(C)c(C)c3c(=O)n2Cc2ccco2)c1 ?
RmlC RmlD mix: -8; HIV RNase H inh-1: 3

Results for CCN(CC)S(=O)(=O)c1c(Br)cc(C)cc1Br ?
RmlC RmlD mix: -19

How did COc1ccc2ccccc2c1C1CC(=O)N2CN(C)CSC2=C1C#N (stereo not drawn) do in these assays?
RmlC RmlD mix: 7; HIV RNase H inh-1: 68*; HIV RNase H inh-2: 11

What do the screens show for `Cc1noc(C(=O)Nc2sc3c(c2C#N)CCC3)c1Cl`?
RmlC RmlD mix: 10; HIV RNase H inh-1: 67*; HIV RNase H inh-2: 9

How did CN=c1oc2ccc(Cl)cc2cc1C(N)=O do in these assays?
RmlC RmlD mix: -13; HIV RNase H inh-1: -8

From PubChem
